Values joined by “and” are separate entries in the source; they are usually repeats but may differ in a detail not shown here. Equal values may be shown once. Inconclusive results are not listed. Active and inactive are the calls of the source. Unless noted, no cut-off is given here; in the data, nearly all actives have AC50 up to about 30 µM.
Experiments:
[1] = liver-stage malaria parasite growth inhibition, primary screen, cell-based, HepG2, luciferase luminescence, HepG2 viability (AID 624349; in the data active = parasite load remaining mostly below about 12%, no sharp cut-off; inactive = mostly above about 10%;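 note: 100% = mean of DMSO negative control wells on the same plate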); settings: P. berghei liver stage in HepG2, luciferase luminescence, concentration not given here; parasite load remaining: stronger effect = lower value; viability: measured here: HepG2 viability without parasites
[2] = stimulators of nuclear beta-catenin in C2C12, primary screen, imaging, WNT3A-conditioned medium, mouse C2C12, NPC library (AID 1117326; in the data active = nuclear beta-catenin stimulation mostly above about 4.2%, no sharp cut-off; inactive = mostly below about 10%; note: reference of the scale not given here); settings: stronger effect = higher value
[3] = stimulators of insulin release from INS-1E, primary screen, cell-based, 5 mM glucose, NPC library (AID 1117329;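 active = compound raises insulin release from rat beta cells at 5 mM glucose, no numeric limit stated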; note: reference of the scale not given here); settings: rat INS-1E insulin secretion, at 10 µM, stronger effect = higher value
[4] = growth inhibition of GSK3B-pretreated HCT116 cells – cell-based, CellTiter-Glo, 0.2 to 20 µM (AID 1117336;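 active = compounds lowering colon cancer cell viability after pretreatment blocking the GSK3B kinase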); settings: HCT116 viability after GSK3B inhibitor, at 20 µM, stronger effect = higher value
[5] = inhibition of endothelial tube formation, primary screen, imaging, VEGF stimulated, CD31 staining, tube area, NPC library (AID 1117340;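 active = compound that reduces growth-factor-driven endothelial tube area in a mixed cell culture, no cutoff stated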); settings: VEGF-stimulated ADSC/ECFC co-culture, at 10 µM, stronger effect = higher value
[6] = glucagon-like peptide 1 release enhancers, primary assay, NCI-H716 cell line, NPC library (AID 1117341;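 active = compound raises GLP1 secretion from the human gut endocrine cells, with no numeric limit stated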; note: reference of the scale not given here); settings: NCI-H716 cells, at 10 µM, stronger effect = higher value
[7] = HCT116 colon cancer cell growth inhibition, primary screen, CellTiter-Glo luminescence, NPC library (AID 1117342;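 active = compounds that lower survival of HCT116 colon cancer cells in the luminescence readout, no numeric limit stated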); settings: at 20 µM (top of the series)
[8] = CellTiter-Glo luminescent readout of SW480 viability loss, NPC library primary (AID 1117343;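 active = compounds that lower viability of the colon cancer cells in the luminescence readout, with no numeric limit stated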); settings: CellTiter-Glo luminescence; at 20 µM (top of the series) unless noted
[9] = decreased DLD-1 cellular survival, CellTiter-Glo luminescent readout, NPC compound collection, primary HTS (AID 1117346;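 active = compounds that lower survival of DLD-1 colon cancer cells in the luminescence readout, no cutoff given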); settings: DLD-1 viability, CellTiter-Glo luminescence; at 20 µM (top of the series)
[10] = SU-DIPG-VI glioma cell viability, MIPE4.0 library, CellTiter-Glo luminescence, qHTS (AID 1347066); settings: CellTiter-Glo ATP luminescence;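 note: cells exposed to compound for 48 hours before readout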
[11] = sensitizers of A549 cells to miR-34 induction, primary screen, imaging, A549 dox-inducible miR-34, nuclei and caspase counts (AID 1347080;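 active = compounds whose cell count with miR-34 switched on is under 0.7 times the count with it off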); settings: A549 miR-34 inducible, Hoechst nuclei count, 48 h
[12] = survival rescue of mitochondrial mutant cells in low glucose, primary screen, MELAS cybrids, Rieske KO mouse fibroblasts, CellTiter-Glo (AID 1508586;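 active = mean z-score across replicates of 1.96 or higher in either the MELAS or the Rieske mutant cell line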;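 note: z relative to plate mean and SD of compound and empty wells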)
[13] = viability rescue of complex I mutant cybrids, primary screen, cell-based, galactose medium, ATP luminescence (AID 1645843;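 active = z-score of at least 1.8 in each of two replicates, scored against plate mean and spread of sample wells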;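 note: positive z means more ATP and so rescue of galactose-driven cybrid death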); settings: complex I mutant cybrid cells, 72 h, stronger effect = higher value
[14] = growth inhibition of DIPG glioma cells, dose response, cell-based, JHH-DIPG-1, MIPE4.0, CellTiter-Glo, qHTS (AID 1347062; cut-off not given, nearly all actives have AC50 up to about 27 µM;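 for AC50: cells exposed to compound for two days before readout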); settings: JHH-DIPG-1 viability, CellTiter-Glo ATP luminescence
[15] = growth inhibition of DIPG glioma cells, dose response, cell-based, SU-DIPG-IV, MIPE4.0, CellTiter-Glo, qHTS (AID 1347063); settings: SU-DIPG-IV viability, CellTiter-Glo ATP luminescence;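 note: compound exposure lasted 48 hours before the viability readout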
[16] = SU-DIPG-XXV glioma cell viability, MIPE5.0 library, qHTS (AID 1347068; cut-off not given, nearly all actives have IC50 up to about 30 µM)
[17] = viability loss in pontine glioma line – cell-based, SU-DIPG-XXV, MIPE5.0, CellTiter-Glo, qHTS, dose response (AID 1347065; cut-off not given, nearly all actives have AC50 up to about 26 µM;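 note: cells exposed to compound for 48 hours before ATP readout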); settings: CellTiter-Glo ATP luminescence
[18] = JHH-DIPG-1 glioma cell viability, MIPE5.0 library, CellTiter-Glo luminescence, qHTS (AID 1347067; cut-off not given, nearly all actives have AC50 up to about 26 µM;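 note: cells exposed to compound for 48 hours before readout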); settings: JHH-DIPG-1 glioma viability, CellTiter-Glo ATP luminescence
[19] = phospholipid biosynthesis inhibitors in animal cells, primary screen, cell-based, LOPAC library, screen 4 (AID 1347384; call rule not given here); settings: phospholipid biosynthesis inhibition screen, at 10 µM
[20] = stronger effect = lower value, cell number ratio, induced over uninduced
[21] = measured here: relative caspase fold change +Dox/-Dox
[22] = measured here: total cells with miR-34 induction, stronger effect = lower value
[23] = measured here: total cells without miR-34 induction
[24] = MELAS cybrid survival, CellTiter-Glo 48 h, stronger effect = higher value
[25] = Rieske KO mouse fibroblast survival, CellTiter-Glo 72 h

O=C(Nc1cccc2c(=O)cc(-c3nn[nH]n3)oc12)c1ccc(OCCCCc2ccccc2)cc1
parasite load remaining [1]: 45% (inactive)
viability [1]: 94.5%
nuclear beta-catenin stimulation ([2]; at 10 µM): 0.3% (inactive)
nuclear beta-catenin stimulation ([2]; stimulation, at 2 µM): -0.2%
insulin secretion stimulation [3]: 2.85% (inactive)
viability decrease [4]: 108% (active)
tube area decrease [5]: -18.5% (inactive)
GLP1 secretion stimulation [6]: 21.5% (active)
inhibition of viability [7]: 112% (active)
viability decrease (inhibition) [8]: 125% (active)
viability decrease (inhibition) [9]: 88.8% (active)
outcome [10]: inactive
fold change [11, 20]: 0.93 (inactive) and 0.898 (inactive)
fold change [11, 21]: 0.309 and 1.37
cell count [11, 22]: 5160 and 10700
cell count [11, 23]: 5550 and 12000
z-score [12, 24]: 0.447 (inactive) and -0.129 (inactive)
z-score [12, 25]: 0.183 and 0.319
z-score [13]: 1.36 (inactive)

C=CCc1cc(OC)c(O)c(C(=O)NCCO)c1
nuclear beta-catenin stimulation ([2]; at 10 µM): 1.7% (inactive)
nuclear beta-catenin stimulation ([2]; stimulation, at 2 µM): 2.4%
insulin secretion stimulation [3]: -0.7% (inactive)
viability decrease [4]: -4.9% (inactive)
tube area decrease [5]: 4.3% (inactive)
GLP1 secretion stimulation [6]: 0.4% (inactive)
inhibition of viability [7]: -7.7% (inactive)
viability decrease (inhibition) [8]: 33.7% (inactive)
viability decrease (inhibition) [9]: 1.9% (inactive)
outcome [14]: inactive
outcome [15]: inactive
outcome [10]: inactive
fold change [11, 20]: 0.947 (inactive)
fold change [11, 21]: 0.662
cell count [11, 22]: 8720
cell count [11, 23]: 9220
z-score [12, 24]: -0.166 (inactive)
z-score [12, 25]: 0.363

CCCCCCOC(=O)NC(=N)c1ccc(NCc2nc3cc(C(=O)N(CCC(=O)OCC)c4ccccn4)ccc3n2C)cc1
nuclear beta-catenin stimulation ([2]; at 10 µM): 2.7% (inactive)
nuclear beta-catenin stimulation ([2]; stimulation, at 2 µM): 2.3%
insulin secretion stimulation [3]: 0.9% (inactive)
viability decrease [4]: 78.3% (active)
tube area decrease [5]: -1.4% (inactive)
GLP1 secretion stimulation [6]: -2.6% (inactive)
inhibition of viability [7]: 118% (active)
viability decrease (inhibition) [8]: 155% (active)
viability decrease (inhibition) [9]: 102% (active)
AC50 [14]: 26.4 µM (active)
outcome [15]: inactive
AC50 [10]: 26.4 µM (active)
outcome [16]: inactive

CCC(C)(C)c1ccc(CC(C)CN2C[C@@H](C)O[C@@H](C)C2)cc1 (some centres undefined)
parasite load remaining [1]: 32.9% (inactive)
viability [1]: 99%
nuclear beta-catenin stimulation ([2]; at 10 µM): 0.2% (inactive)
nuclear beta-catenin stimulation ([2]; stimulation, at 2 µM): 0.5%
insulin secretion stimulation [3]: -2.9% (inactive)
viability decrease [4]: 23.9% (inactive)
tube area decrease [5]: -0.6% (inactive)
GLP1 secretion stimulation [6]: 11.9% (inactive)
inhibition of viability [7]: 10.2% (inactive)
viability decrease (inhibition) [8]: 83.9% (active)
viability decrease (inhibition) [9]: 55.5% (active)
outcome [14]: inactive
fold change [11, 20]: 0.818 (inactive) and 0.902 (inactive)
fold change [11, 21]: 0.996 and 1.18
cell count [11, 22]: 6710 and 9820
cell count [11, 23]: 8200 and 10900
z-score [12, 24]: -0.995 (inactive) and -0.921 (inactive)
z-score [12, 25]: -0.654 and -0.53
z-score [13]: -1.82 (inactive)

CC=CC1=C(C(=O)O)N2C(=O)[C@@H](NC(=O)[C@H](N)c3ccc(O)cc3)[C@H]2SC1
nuclear beta-catenin stimulation ([2]; at 10 µM): 1% (inactive)
nuclear beta-catenin stimulation ([2]; stimulation, at 2 µM): 2.9%
insulin secretion stimulation [3]: -0.3% (inactive)
viability decrease [4]: 4.9% (inactive)
tube area decrease [5]: -8.9% (inactive)
GLP1 secretion stimulation [6]: -4% (inactive)
inhibition of viability [7]: 41.6% (inactive)
viability decrease (inhibition) [8]: 45.4% (inactive)
viability decrease (inhibition) [9]: 33.9% (inactive)
outcome [14]: inactive
outcome [15]: inactive
outcome [10]: inactive

Clc1cccc(C(c2ccc3nc[nH]c3c2)n2ccnc2)c1 (centres undefined)
nuclear beta-catenin stimulation ([2]; at 10 µM): 0.3% (inactive)
nuclear beta-catenin stimulation ([2]; stimulation, at 2 µM): -0.6%
insulin secretion stimulation [3]: 1.6% (inactive)
viability decrease [4]: 11.8% (inactive)
tube area decrease [5]: 19.4% (inactive)
GLP1 secretion stimulation [6]: 0.1% (inactive)
inhibition of viability [7]: 43.2% (inactive)
viability decrease (inhibition) [8]: 44.6% (inactive)
viability decrease (inhibition) [9]: 33.5% (inactive)
outcome [17]: inactive
outcome [18]: inactive
outcome [16]: inactive

CCOC(=O)Nc1ccc(NCc2ccc(F)cc2)nc1N
nuclear beta-catenin stimulation ([2]; at 10 µM): 0.2% (inactive)
nuclear beta-catenin stimulation ([2]; stimulation, at 2 µM): 2.4%
insulin secretion stimulation [3]: 1.9% (inactive)
viability decrease [4]: 5.6% (inactive)
tube area decrease [5]: -7.5% (inactive)
GLP1 secretion stimulation [6]: -1.1% (inactive)
inhibition of viability [7]: 18.8% (inactive)
viability decrease (inhibition) [8]: 1.7% (inactive)
viability decrease (inhibition) [9]: 8.6% (inactive)
outcome [15]: inactive
outcome [10]: inactive
outcome [18]: inactive
fold change [11, 20]: 1.05 (inactive) and 0.965 (inactive)
fold change [11, 21]: 0.797 and 0.68
cell count [11, 22]: 10200 and 8110
cell count [11, 23]: 9760 and 8410
outcome [19]: inactive
z-score [12, 24]: -0.196 (inactive)
z-score [12, 25]: -0.17
z-score [13]: 1.55 (inactive)

CC1=C(C)C(=O)C(CCCCC#CCCCC#CCO)=C(C)C1=O
parasite load remaining [1]: 55.8% (inactive)
viability [1]: 216%
nuclear beta-catenin stimulation ([2]; at 10 µM): 2.7% (inactive)
nuclear beta-catenin stimulation ([2]; stimulation, at 2 µM): -0.7%
insulin secretion stimulation [3]: 2.7% (inactive)
viability decrease [4]: 96% (active)
tube area decrease [5]: 16% (inactive)
GLP1 secretion stimulation [6]: 5% (inactive)
inhibition of viability [7]: 87.4% (active)
viability decrease (inhibition) [8]: 126% (active)
viability decrease (inhibition) [9]: 54.6% (active)
fold change [11, 20]: 1.02 (inactive) and 0.926 (inactive) and 0.838 (inactive)
fold change [11, 21]: 1.5 and 0.952 and 1.53
cell count [11, 22]: 8160 and 3040 and 7890
cell count [11, 23]: 7960 and 3280 and 9410
outcome [19]: inactive
z-score [12, 24]: 0.195 (inactive)
z-score [12, 25]: -1.24
z-score [13]: -1.52 (inactive) and -1.61 (inactive)

CN(c1nccc(=O)[nH]1)C1CCN(c2nc3ccccc3n2Cc2ccc(F)cc2)CC1
nuclear beta-catenin stimulation ([2]; at 10 µM): -1.9% (inactive)
nuclear beta-catenin stimulation ([2]; stimulation, at 2 µM): -0.5%
insulin secretion stimulation [3]: 4.3% (inactive)
viability decrease [4]: -6.8% (inactive)
tube area decrease [5]: 10.5% (inactive)
GLP1 secretion stimulation [6]: -3% (inactive)
inhibition of viability [7]: 26.2% (inactive)
viability decrease (inhibition) [8]: 9.6% (inactive)
viability decrease (inhibition) [9]: -5.1% (inactive)
outcome [14]: inactive
outcome [15]: inactive
outcome [10]: inactive
z-score [12, 24]: 0.306 (inactive)
z-score [12, 25]: 0.258

CCCCC(CC)COC(=O)C(C#N)=C(c1ccccc1)c1ccccc1 (centres undefined)
nuclear beta-catenin stimulation ([2]; at 10 µM): -0.2% (inactive)
nuclear beta-catenin stimulation ([2]; stimulation, at 2 µM): 0.7%
insulin secretion stimulation [3]: -1.3% (inactive)
viability decrease [4]: 51.7% (active)
tube area decrease [5]: 19.7% (active)
GLP1 secretion stimulation [6]: -1.3% (inactive)
inhibition of viability [7]: 43.8% (inactive)
viability decrease (inhibition) [8]: 28.2% (inactive)
viability decrease (inhibition) [9]: 56.9% (active)
outcome [14]: inactive
outcome [15]: inactive
outcome [10]: inactive
outcome [16]: inactive

O[C@@H](CNC[C@H](O)[C@H]1CCc2cc(F)ccc2O1)[C@@H]1CCc2cc(F)ccc2O1
nuclear beta-catenin stimulation ([2]; at 10 µM): 8.6% (inactive)
nuclear beta-catenin stimulation ([2]; stimulation, at 2 µM): -2.1%
insulin secretion stimulation [3]: 2.75% (inactive)
viability decrease [4]: 108% (active)
tube area decrease [5]: 60.9% (active)
GLP1 secretion stimulation [6]: 5.8% (inactive)
inhibition of viability [7]: 112% (active)
viability decrease (inhibition) [8]: 130% (active)
viability decrease (inhibition) [9]: 101% (active)
AC50 [15]: 20.9 µM (active)

— PubChem BioAssay
